# Sampled rows, rich in hits. Any-hit rate of the full collection: about 8%.
# HT1080 IDH1KD tx: qHTS for induction of synthetic lethality in tumor cells producing 2HG: qHTS for the HT-1080-IDH1KD cell line. HT-1080 IDH1 knockdown viability, ATP luminescence, 48 h. Potency, µM (doses to about 46.1 µM), most hits filed as cytotoxic. actives 2% (n = 360,000)
#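 % activity derives from luminescence (CellTiter-Glo), normalised to DMSO and no-cell wells. HT-1080-IDH1KD cells, 750/well, had 48 h compound exposure at 37 °C.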
# KB-3-1 cytotox: qHTS assay for MDR1-selective chemotherapeutics: Primary screen using the parental adenocarcinoma cell KB-3-1. KB-3-1 viability, CellTiter-Glo ATP luminescence, 72 h. Potency, µM (titrated, usually from 46.1 µM), actives largely listed as cytotoxic. actives 1.4% (n = 400,000). AID 1347075, 2019; further: nearly all actives have a fitted effect of over 60% in size
#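 Cytotoxicity measured as CellTiter-Glo luminescence after 72 h at 37 C. Compound titrations were pinned onto drug-naive KB-3-1 parental adenocarcinoma cells grown in DMEM with 10% FBS, and normalized data fitted to concentration-response curves.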
# HT1080NT lethal: qHTS for induction of synthetic lethality in tumor cells producing 2HG: qHTS for the HT-1080-NT fibrosarcoma cell line | HT-1080-NT fibrosarcoma viability, CellTiter-Glo ATP luminescence, 48 h | Potency, µM (highest dose often 46.1 µM), actives largely listed as cytotoxic | actives 1.6% (n = 360,000) | AID 686970, 2013;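 further: NT is the 2HG producing partner of a matched IDH1 knockdown line; nearly all actives have a fitted effect of over 55% in size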
#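 Viability by CellTiter-Glo luminescence after 48 h compound exposure at 37C of HT-1080-NT cells (750/well, RPMI, 5% FBS). % activity scaled between DMSO wells and medium-only wells, then curve-fitted and categorized by curve class.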
# MCF10A rereplic: A quantitative high throughput screen for small molecules that induce DNA re-replication in MCF 10a normal breast cells. MCF 10A DNA re-replication, Hoechst nuclear intensity, 48 h. Potency, µM (top dose mostly 46.1 µM), usual class: activators. actives 2.9% (n = 350,000); further: nearly all actives have a fitted effect of over 50% in size
# SW480 rereplic: A quantitative high throughput screen for small molecules that induce DNA re-replication in SW480 colon adenocarcinoma cells. SW480 DNA re-replication, Hoechst DNA content imaging, 48 h. Potency, µM (doses to about 46.1 µM), most hits filed as activators. actives 1.8% (n = 340,000). AID 624297, 2012; further: nearly all actives have a fitted effect of over 55% in size
#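 Cells (250 per well) received 23 nL compound or DMSO by pin tool and were kept 48 hr at 37 C, 5% CO2. Nuclei were then stained with Hoechst for 40 min and scanned for DNA content.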
# KB-V1 cytotox: qHTS assay for MDR1-selective chemotherapeutics: Primary screen using the drug-selected MDR subline cells KB-V1; AID 1347076, 2019; Potency, µM (series often up to 46.1 µM), most hits filed as cytotoxic; KB-V1 MDR cells viability, CellTiter-Glo, 72 h; actives 3.4% (n = 400,000); further: nearly all actives have a fitted effect of over 60% in size
#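 qHTS viability screen in drug-selected KB-V1 MDR cells: 72 h compound treatment at 37 degrees C, ATP luminescence end point.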
# Numbers stand for hits; i = inactive; ? = inconclusive; nt = no result given; [ ] = dose if it differs, or a comment. The call rests on the fitted dose curve; in most records, active means well fitted curve in the direction sought with a large enough effect; inconclusive means small, poorly fitted or top-dose-only effect, or another doubt; inactive means no such curve, though single readings can be large; an effect the other way counts as inactive or inconclusive.
SMILES,HT1080 IDH1KD tx,KB-3-1 cytotox,HT1080NT lethal,MCF10A rereplic,SW480 rereplic,KB-V1 cytotox
Cc1ccc(NC(=O)CSc2nc3c(oc4ccccc43)c(=O)n2-c2ccc(F)cc2)c(C)c1,nt,i,nt,nt,nt,i
Clc1ccc(Nc2nc(Nc3ccc(Cl)cc3)nc(N3CCOCC3)n2)cc1,nt,i,nt,nt,nt,i
Cc1ccc(-n2c(Cc3cccn3C)nnc2SCC(=O)NCc2ccc3c(c2)OCO3)cc1,i,?,i,i,i,15µM
CN1CCC(N(C)S(=O)(=O)c2ccc(NC(=O)COc3ccc(Br)cc3Cl)cc2)CC1,18µM,?,16µM,?,i,?
Cc1ccc(/C=C/C(=O)c2ccccc(=O)c2O)cc1C,?,9.2µM,18.4µM,20.6µM,?,20.6µM
CC(=O)Nc1ccc2c(c1)C(=O)c1ccccc1C2=O,i,i,i,i,i,i
Oc1ccc(NCc2ccccc2OCc2ccccc2F)cc1,i,?,?,?,?,?
Cn1cncc1C#Cc1c(-c2ccc(S(C)(=O)=O)cc2)sc2ccccc12,i,i,i,?,0.73µM,i
CCOc1ccc(NC(=O)c2oc3ccccc3c2NC(=O)Cc2cccc(C)c2)cc1,nt,i,nt,nt,nt,i
COc1ccccc1N(C)S(=O)(=O)c1ccc(C(=O)N2CCCC(C(F)(F)F)C2)cc1 (stereo not given),i,i,i,i,4.61µM,i
Cc1cc(F)ccc1S(=O)(=O)Nc1cc2c(C(=O)O)c(C)oc2c2ccccc12,nt,i,nt,nt,nt,i
CCOc1ccc(N2CC(C)Cn3c2nc2c3c(=O)n(CC(=O)O)c(=O)n2C)cc1 (stereo not given),nt,i,nt,nt,nt,?
Cc1ccc(CSc2nc3c(c(SCC(=O)O)n2)CCCC3)cc1,i,i,i,i,i,i
O=C(/C=C/c1ccc(Cl)cc1)Nc1ccc(CN2CCOCC2)cc1,i,?,?,i,?,i
COc1ccc(N(CC(=O)Nc2cc(OC)c(OC)cc2C(=O)O)S(=O)(=O)c2c(C)noc2C)cc1,i,i,i,i,i,i
CCN(CC)C1=NS(=O)(=O)c2cc([N+](=O)[O-])ccc21,i,?,i,?,12µM,?
O=[N+]([O-])c1ccc(CSc2ccc(S(=O)(=O)N3CCOCC3)cn2)cc1,i,i,i,i,i,?
COc1ccc(Br)cc1CNC(C)c1ccccc1 (stereo not given),i,i,i,i,i,i
Cn1cccc1Cc1nnc(SCC(=O)Nc2ccc3c(c2)OCCO3)n1-c1ccc(F)cc1,i,i,i,i,i,i
COc1cc(/C=C(/C#N)C(=O)NCCc2c[nH]c3ccccc23)ccc1OCc1ccccc1F,i,?,i,5.17µM,3.26µM,?
CNC(=O)c1c(NC(=O)c2ccc(S(=O)(=O)N3CCCCC3C)cc2)sc2c1CCN(C)C2 (stereo not given),?,i,?,20.6µM,?,i
COc1ccc(OC)c(/C=C/c2nc3ccccc3[nH]c2=O)c1,i,i,i,13µM,20.6µM,i
Cc1noc(C)c1COC(=O)c1cc(C)n(-c2ccccc2)c1C,i,?,i,i,i,7.3µM
Cc1ccc(S(=O)(=O)N2CCN(S(=O)(=O)c3ccccc3)C2)cc1,i,i,i,i,i,?
O=c1c(Cl)c(O)c2cccc3c4ccccc4n1c23,i,i,i,23.1µM,i,?
CCCCc1cc(=O)oc2cc(OCC(=O)N(CC)CC)ccc12,i,i,i,i,i,7.3µM
CCCn1ccc2c(OCC(=O)Nc3cc(C)ccc3C)cccc2c1=O,nt,i,nt,nt,nt,i
Cn1cc(CN2CCCC(C(=O)c3ccc(-c4ccccc4)c(F)c3)C2)cn1 (stereo not given),16.4µM,i,23.1µM,i,?,?
